Measurements from PubChem BioAssay (NCI).
About 79,000 compounds went through this panel and 15% of them were active in at least one assay; those are over-represented in the sample as a whole. Values without a mark were called inactive. The source made the active and inactive calls. Rule as the data show it: active = growth inhibition above about 70%; inactive = the rest.

Experiments:
[1] = NCI Yeast Anticancer Drug Screen. Data for the rad50 strain (AID 155);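 also: 0% = growth of vehicle-only cultures of the same strain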; details: S. cerevisiae rad50 strain growth inhibition; at 50.0 µM; hits give high values
Outline: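 Cells are treated with compound, grown, and their growth is then scored against vehicle-only cultures of the same repair-deficient yeast strain.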

[2] = NCI Yeast Anticancer Drug Screen. Data for the mec2-1 strain (AID 157); details: S. cerevisiae mec2-1 strain, at 50.0 µM, hits give high values
Outline: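 Readout is yeast growth inhibition, normalised to vehicle-treated controls, in the mec2-1 strain exposed to compound.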

[3] = NCI Yeast Anticancer Drug Screen. Data for the sgs1 mgt1 strain (AID 161);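 also: 0% = growth of cultures given vehicle only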; details: S. cerevisiae sgs1 mgt1 strain, at 50.0 µM, hits give high values
Outline: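 Percent growth inhibition was derived by comparing compound-exposed mutant yeast with vehicle-exposed cultures. The strain carries alterations in DNA damage repair.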

[4] = NCI Yeast Anticancer Drug Screen. Data for the cln2 rad14 strain (AID 165);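 also: 0% = growth equal to vehicle treated cultures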; details: S. cerevisiae cln2 rad14 strain, at 50.0 µM, hits give high values
Outline: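 Relative to vehicle controls, growth inhibition of compound-treated cln2 rad14 yeast was recorded.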

[5] = NCI Yeast Anticancer Drug Screen. Data for the bub3 strain (AID 167); details: S. cerevisiae bub3 mutant strain, at 50.0 µM, hits give high values
Outline: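 Part of a panel of yeast mutants defective in DNA damage repair or cell cycle regulation. Each strain is grown with compound, and inhibition is calculated relative to solvent-treated cultures.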

[6] = NCI Yeast Anticancer Drug Screen. Data for the mlh1 rad18 strain (AID 175); details: S. cerevisiae mlh1 rad18 strain growth inhibition; at 50.0 µM; hits give high values
Outline: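 Test agents were incubated with a yeast strain of defined genotype (DNA damage repair defect). Inhibition of growth was derived by comparison with vehicle-exposed cultures.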

| SMILES | growth inhibition [1] | growth inhibition [2] | growth inhibition [3] | growth inhibition [4] | growth inhibition [5] | growth inhibition [6] |
| --- | --- | --- | --- | --- | --- | --- |
| CCCC1CCCC12CCc1ccccc1C2=O (stereo unspecified) | 15.3% | -6.15% | -11.1% | 10.1% | -5.8% | 1.15% |
| CC(C)(C)CC(C)(C)c1ccc2c(c1)NC(C1Nc3cc(C(C)(C)CC(C)(C)C)ccc3O1)O2 (stereo unspecified) | 8.05% | -5.8% | -4.55% | -4.4% | -2.6% | 10.8% |
| O=c1cnc(=O)[nH][nH]1 | -12.4% | -17.2% | -7% | -18.1% | 5.7% | -5.4% |
| CC(NC(=O)OCc1ccccc1)NC(=O)C(CC(=O)OC(C)(C)C)NC(=O)OC(C)(C)C (stereo unspecified) | -26.6% | -40.5% | -24.9% | -7.3% | -30.8% | -29.3% |
| C=C1C(=O)OC2C1C(OC(=O)/C(C)=C/C)CC1(C)C(=O)CCC(=C)C21 (stereo unspecified) | 38.3% | 47% | 52.8% | 44.1% | 52.8% | 63.6% |
| COc1ccc(C2(CN(C)C)COc3cc(OC)c(OC)cc3C2=O)cc1OC (stereo unspecified) | 27% | 2.8% | -7% | 27.6% | -2.1% | 13.3% |
| CC1=C[P+](c2ccccc2)(c2ccccc2)c2ccccc2O1 | 58% | 57.6% | 66.8% | 34.6% | 72.3% (active) | 63.1% |
| CC(=O)/C=C/N(C)c1ccc(O)cc1 | 40.6% | 2.3% | -6.45% | 9.3% | 5.55% | -26.2% |
| Nc1nc2c(c(-c3ccc(Cl)cc3)n1)CN(CCCC(=O)O)C2=O | -1.8% | 13.9% | 7.4% | -0.15% | 2.35% | 10.7% |
| CN(C)C(=O)c1cccnc1 | 0.25% | -4.25% | -4.8% | 27.1% | -18.2% | -2.35% |
| CC(=O)N1CC=CCC1 | -16.6% | 5.85% | -17.9% | -7.5% | -1.55% | -2.85% |
| CCC1=NCCO1 | 5.85% | 0.25% | -2.1% | 4% | 28.1% | -11.7% |
| CCN(CC)CCn1ncc2ccc3c(c(=O)c4cccnc4n3CCN(CC)CC)c21 | 9% | 16.8% | 13.2% | 27.8% | 11.6% | 10.9% |
| COC(=O)CCCc1ccccc1N | -5.65% | -8.8% | -18.9% | -35.8% | 3.1% | -15.9% |
| Cc1ccccc1C(C#N)/C(=N/NC(=O)C(=O)NN)C(=O)Nc1cccc(C(F)(F)F)c1 (stereo unspecified) | 34.1% | 10.9% | 14.2% | 23.1% | 0.25% | 21.8% |
| O=C1OC2CC3CC2C1C3C(=O)N1CCCCC1 (stereo unspecified) | 11.5% | -1.6% | -8.15% | -33% | -9.65% | -5.4% |
| COC(=O)N/N=C/c1oc(-c2ccccc2)c(-c2ccccc2)c1[N+](=O)[O-] | -2.15% | -12.6% | 16.5% | 20.8% | -10.1% | -8.2% |
| Cc1nn(C(=O)CC(=O)Nc2ccc(Cl)cc2)c(C)c1N=Nc1ccccc1F | -40% | -25.5% | -60.6% | -12.4% | -28.4% | -43% |
| NC(=O)C(=CNC(=S)Nc1ccc(S(=O)(=O)Nc2ccccn2)cc1)C(N)=O | -31.8% | -8.3% | 22.3% | -4.1% | 11.3% | -26.8% |
| COC(=O)C(Cc1ccccc1)NCCN (stereo unspecified) | -0.1% | 7.4% | -3.9% | -17% | -5.95% | 2.1% |
| Cc1cccc(NC(=O)OCCOC(=O)Nc2cccc(C)n2)n1 | -15.1% | -11.6% | -19.4% | -9.25% | -11.1% | -1.15% |

| SMILES | growth inhibition [1] | growth inhibition [2] | growth inhibition [3] | growth inhibition [4] | growth inhibition [5] | growth inhibition [6] |
| --- | --- | --- | --- | --- | --- | --- |
| Cc1ccc([N+](=O)[O-])cc1NC(=O)Cc1ccccc1 | 4.05% | 29.8% | 1.45% | -8% | 18.3% | 17.6% |
| Cc1cccc2c1sc1c(C)cc(C(=O)CCC(=O)O)cc12 | 9% | 11.2% | 5.3% | 3.4% | 20.4% | 25.4% |
| CCOC(=O)NC(C(N)=O)C(N)=O | -0.3% | 15.8% | -1.6% | -44% | -13.3% | -2.45% |
| O=C(CSc1cc(Cl)c(Cl)cc1Cl)Nc1cccc(Cl)c1 | -7.9% | -6.9% | 6.3% | -12.6% | -2.85% | 3.5% |
| Clc1ccc(C2NC(c3ccccc3)c3c(ccc4ccccc34)O2)cc1Cl (stereo unspecified) | 86.2% (active) | 92.6% (active) | 92.2% (active) | 88.2% (active) | 90.5% (active) | 92.1% (active) |
| Nc1nc(SCC(=O)O)[nH]c(=O)c1NS(=O)(=O)c1ccccc1[N+](=O)[O-] | 21.4% | -4.1% | -2.4% | 23.1% | 2.75% | 5.6% |
| CN(C)N=Nc1c(F)cc(F)c(F)c1F | 4.75% | 3.35% | -9% | -14.2% | 7.3% | -4.05% |
| CC1CNC(=O)NC1=O.O.O.[NH2-].[NH2-].[Pt+4] (stereo unspecified) | 7.55% | 11.2% | -0.75% | -51% | -5.95% | -5.85% |
| COC(=O)/C=C1\SC(OC)(N(C)c2ccccc2)N(C)C1=O (stereo unspecified) | -25.6% | 9.6% | 22.7% | -10.4% | -0.8% | 19.1% |
| CCCCN(CCCC)CC(O)c1cc(-c2c(Cl)cccc2Cl)nc2c(Cl)cc(Cl)cc12 (stereo unspecified) | 53.3% | 55.3% | 55% | 13.8% | 20.8% | 64.1% |
| O/N=C1\CCCC\C1=N/O | 6.55% | -9.8% | -8.35% | -3.1% | 8.95% | -4.25% |
| CC1=N[C@](C)(C2CC3C=CC2C3=O)COC1=O (stereo partly specified) | -15.5% | -18.5% | -27% | -1.9% | -11.6% | -5.45% |
| CCCCNc1ncnc2c1cnn2-c1ccccc1 | 7% | -1% | 3.2% | -26.9% | -4.75% | 0% |
| CCCCCCCC(=O)Oc1c(Cl)c(Cl)c(C#N)c(Cl)c1C#N | 20.9% | -3.55% | 11.5% | 13.7% | 5.8% | 25.4% |
| CC(NC(=O)NCCCl)c1cccc2ccccc12 (stereo unspecified) | -7.25% | -1.25% | -2.4% | 44.2% | -8.25% | 5.15% |
| CC1=C/C(=N\NC(=O)c2ccc[n+](C)c2)CC(C)(C)C1 | 18.7% | 2.2% | 6% | 18.4% | -5.4% | 12.2% |
| C#CCn1cnc2c1c(=O)n(C)c(=O)n2C | 10.2% | -12.7% | -7.35% | -0.8% | -11.7% | -10.7% |
| Cc1cccc(N=C/C=C/c2ccccc2)c1C | 0.85% | -6.4% | -20.7% | -50.6% | -4.7% | -5.85% |
| O=C(Nc1nc2ncn(CCNCCn3cnc4nc(NC(=O)c5ccccc5)[nH]c(=O)c43)c2c(=O)[nH]1)c1ccccc1 | -10.2% | 14.1% | 17.5% | 25.9% | 16.8% | 17% |
| Oc1ccc(-c2csc(NNC3=NC/C(=C/c4ccc5c(c4)OCO5)S3)n2)cc1O | 30.9% | -16.9% | 40.4% | -11.4% | 21.1% | 40.8% |
